Results taken from PubChem BioAssay AID1159580 (chemical genetic matrix, 2015).
Where “and” joins values, the source holds several entries; their conditions need not be identical. Equal entries are not always repeated. About 2,000 (36%) of roughly 5,500 compounds were called active. Not shown: some 18% with an inconclusive outcome. No stated cut-off is given here; in the data, active means normalized growth mostly below about 0.91 (no sharp cut-off); inconclusive means no clear call, values can overlap the other calls; inactive means mostly above about 0.92. This is one part of the list.

Assay: chemical genetic growth profiling, strain panel (AID 1159580);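 further: tested at 20 µM; growth read once vehicle control cultures reached saturation at 30 °C; 1 = growth at the plate median or of vehicle wells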
Conditions: S. cerevisiae deletion strains, growth OD

Measured: normalized growth

Cc1cc(CC(=O)O)n(C)c1C(=O)c1ccc(Cl)cc1
inactive: locus YAL013W, strain DEP1, stronger effect = lower value 1 | locus YAL021C, strain ccr4, stronger effect = lower value 1 | locus YAL026C, strain drs2, stronger effect = lower value 1.04 | locus YAL030W, strain snc1, stronger effect = lower value 1.01 | locus YBL061C, strain skt5, stronger effect = lower value 1.04 | locus YBR009C, strain hhf1, stronger effect = lower value 0.999 | locus YBR021W, strain FUR4, stronger effect = lower value 0.979 | locus YBR023C, strain chs3, stronger effect = lower value 1.03 | locus YBR171W, strain sec66, stronger effect = lower value 1.04 | locus YBR229C, strain ROT2, stronger effect = lower value 0.997 | locus YBR231C, strain swc5, stronger effect = lower value 1.02 | locus YBR279W, strain paf1, stronger effect = lower value 1.02 | locus YCL011C, strain gbp2, stronger effect = lower value 1.03 | locus YCL016C, strain dcc1, stronger effect = lower value 1.04 | locus YCL029C, strain bik1, stronger effect = lower value 1.02 | locus YCL061C, strain MRC1, stronger effect = lower value 1.03 | locus YCL069W, strain vba3, stronger effect = lower value 1.04 | locus YCR088W, strain abp1, stronger effect = lower value 1.03 | locus YDL005C, strain med2, stronger effect = lower value 1.02 | locus YDL035C, strain GPR1, stronger effect = lower value 0.989 | locus YDL040C, strain nat1, stronger effect = lower value 1.02 | locus YDL074C, strain BRE1, stronger effect = lower value 0.978 | locus YDL101C, strain DUN1, stronger effect = lower value 1 | locus YDL134C, strain PPH21, stronger effect = lower value 1 | locus YDL185W, strain tfp1, stronger effect = lower value 0.997 | locus YDL192W, strain arf1, stronger effect = lower value 1.01 | locus YDR001C, strain nth1, stronger effect = lower value 1.02 | locus YDR069C, strain doa4, stronger effect = lower value 1.01 | locus YDR101C, strain arx1, stronger effect = lower value 1.01 | locus YDR137W, strain rgp1, stronger effect = lower value 1.04 | locus YDR150W, strain NUM1, stronger effect = lower value 0.998 | locus YDR159W, strain sac3, stronger effect = lower value 1.02 | locus YDR162C, strain NBP2, stronger effect = lower value 0.997 | locus YDR195W, strain ref2 1.02 | locus YDR297W, strain sur2, stronger effect = lower value 1.03 | locus YDR318W, strain mcm21, stronger effect = lower value 1 | locus YDR334W, strain swr1, stronger effect = lower value 1.03 | locus YDR335W, strain msn5, stronger effect = lower value 1.03 | locus YDR388W, stronger effect = lower value 0.998 | locus YDR392W, strain spt3, stronger effect = lower value 1.02 | locus YDR502C, strain sam2, stronger effect = lower value 0.995 | locus YEL003W, strain gim4, stronger effect = lower value 1.02 | locus YEL037C, strain rad23, stronger effect = lower value 1.02 | locus YEL061C, strain CIN8 (second series), stronger effect = lower value 1.03 | locus YEL061C, strain CIN8, stronger effect = lower value 1 | locus YER015W, strain faa2, stronger effect = lower value 1.03 | locus YER016W, strain bim1, stronger effect = lower value 1.04 | locus YER110C, stronger effect = lower value 1 | locus YER111C, strain swi4, stronger effect = lower value 1.02 | locus YER155C, strain BEM2 (second series), stronger effect = lower value 1.01 | locus YER155C, strain BEM2, stronger effect = lower value 0.982 | locus YER167W, strain BCK2, stronger effect = lower value 0.992 | locus YFR010W, strain ubp6, stronger effect = lower value 1.01 | locus YGL078C, strain dbp3, stronger effect = lower value 1 | locus YGL086W, strain mad1, stronger effect = lower value 0.998 | locus YGL167C, strain pmr1, stronger effect = lower value 1.02 | locus YGL173C, strain kem1, stronger effect = lower value 1.02 | locus YGL227W, strain vid30, stronger effect = lower value 1.02 | locus YGL240W, strain doc1, stronger effect = lower value 1 | locus YGL248W, strain PDE1, stronger effect = lower value 0.998 | locus YGL253W, strain hxk2, stronger effect = lower value 1.04 | locus YGR078C, strain PAC10, stronger effect = lower value 0.988 | locus YGR135W, strain pre9, stronger effect = lower value 0.988 | locus YGR229C, strain SMI1, stronger effect = lower value 0.998 | locus YGR252W, strain gcn5, stronger effect = lower value 0.945 | locus YHR013C, strain ard1, stronger effect = lower value 1.05 | locus YHR027C, strain rpn1, stronger effect = lower value 1.02 | locus YHR030C, strain SLT2, stronger effect = lower value 1 and 1.02 | locus YHR079C, strain IRE1 (second series), stronger effect = lower value 1 | locus YHR079C, strain IRE1, stronger effect = lower value 1.02 | locus YHR094C, strain hxt1, stronger effect = lower value 1 | locus YHR129C, strain ARP1, stronger effect = lower value 0.998 | locus YHR142W, strain chs7, stronger effect = lower value 1.05 | locus YHR200W, strain rpn10, stronger effect = lower value 1.01 | locus YIL066C, strain RNR3, stronger effect = lower value 0.994 | locus YIL073C, strain SPO22, stronger effect = lower value 1.02 | locus YIL125W, strain kgd1, stronger effect = lower value 1.01 | locus YIR030C, strain dcg1, stronger effect = lower value 1.01 | locus YJL092W, strain hpr5, stronger effect = lower value 1.03 | locus YJL095W, strain BCK1 (second series), stronger effect = lower value 1.03 | locus YJL095W, strain BCK1, stronger effect = lower value 0.959 and 1.01 | locus YJL115W, strain asf1, stronger effect = lower value 1.01 | locus YJL129C, strain trk1, stronger effect = lower value 1.06 | locus YJL134W, strain LCB3, stronger effect = lower value 1 | locus YJL154C, strain vps35, stronger effect = lower value 1.02 | locus YJL164C, strain tpk1, stronger effect = lower value 1.02 | locus YJL166W, strain qcr8, stronger effect = lower value 1.03 | locus YJL168C, strain set2, stronger effect = lower value 1.01 | locus YJL187C, strain SWE1 (second series), stronger effect = lower value 0.998 | locus YJL187C, strain SWE1, stronger effect = lower value 1.01 | locus YJR043C, strain POL32, stronger effect = lower value 0.997 | locus YJR066W, strain TOR1, stronger effect = lower value 0.954
